hcDAF-12 act: activators of H. contortus DAF-12 nuclear receptor. activation, % at 6.8 µM. 1.4% of 370,000 active. HEK293 hcDAF-12 lit1-tk-luc reporter, luminescence; 0% DMSO, 100% Δ7-dafachronic acid;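 active means activation above the mean of all tested compounds plus 3 SD, cut at about 5.5% in these data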
DAX1 inh-1: inhibitors of DAX1 repression of SF-1 activated StAR promoter; inhibition, % at 6.8 µM; HEK293T StAR-luciferase reporter, SF-1/DAX-1 repression relief; 1.1% of 370,000 active; AID 652010;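 active means inhibition above the mean over all tested compounds plus 3 SD, cut at about 3.6% in these data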;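 further: higher inhibition means more luminescence from relief of DAX-1 repression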
DAX1 inh-2: NR0B1 (DAX1) inhibition; P51843; HEK293 Gal4-DAX1 luciferase reporter, luminescence; inhibition, % at 6.75 µM; 0.99% of 340,000 active;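 active means inhibition above the mean over all tested compounds plus 3 SD, cut at about 4.2% in these data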;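 further: inhibition shows as a rise in luminescence from relieved DAX1 repression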
AHR act: activators of human aryl hydrocarbon receptor; P35869; AHR-responsive luciferase reporter cells, luminescence; activation, % at 5 µM; 2.5% of 320,000 active; in the data active means activation above about 47%
Target sequence (P35869 whole entry, looked up): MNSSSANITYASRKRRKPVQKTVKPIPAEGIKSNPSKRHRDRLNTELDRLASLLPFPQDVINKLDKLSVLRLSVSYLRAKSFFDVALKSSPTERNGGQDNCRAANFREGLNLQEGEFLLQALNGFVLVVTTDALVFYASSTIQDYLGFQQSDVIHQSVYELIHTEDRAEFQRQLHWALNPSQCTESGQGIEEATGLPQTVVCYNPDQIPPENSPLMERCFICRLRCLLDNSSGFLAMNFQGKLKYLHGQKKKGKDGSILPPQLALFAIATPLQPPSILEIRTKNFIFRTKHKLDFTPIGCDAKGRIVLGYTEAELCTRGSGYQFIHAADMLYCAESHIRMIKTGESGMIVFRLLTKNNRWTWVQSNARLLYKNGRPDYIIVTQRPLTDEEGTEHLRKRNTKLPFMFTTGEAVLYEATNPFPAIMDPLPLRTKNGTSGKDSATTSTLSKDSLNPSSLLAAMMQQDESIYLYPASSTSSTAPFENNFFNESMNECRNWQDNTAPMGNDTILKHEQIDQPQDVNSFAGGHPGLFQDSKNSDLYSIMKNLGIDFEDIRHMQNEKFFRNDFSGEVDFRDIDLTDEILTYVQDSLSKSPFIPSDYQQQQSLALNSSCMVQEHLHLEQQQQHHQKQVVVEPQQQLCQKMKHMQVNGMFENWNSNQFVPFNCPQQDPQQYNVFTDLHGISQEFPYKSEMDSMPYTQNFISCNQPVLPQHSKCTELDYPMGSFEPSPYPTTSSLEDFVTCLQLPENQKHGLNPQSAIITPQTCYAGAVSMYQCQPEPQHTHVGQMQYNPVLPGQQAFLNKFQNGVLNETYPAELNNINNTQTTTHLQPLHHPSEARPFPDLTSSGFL
ssDAF12 agonist: S. stercoralis DAF-12 activation, primary screen; activation, % at 6.8 µM; HEK293 ssDAF-12/GRIP1 lit1-tk-luc reporter, luminescence; % of 3 µM dafachronic acid response; 1% of 370,000 active;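 active means activation above the mean over all tested compounds plus 3 SD, cut at about 0.9% in these data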
hgDAF12 agonist: hgDAF-12 agonism, primary luciferase screen. HEK293 GAL4-hgDAF12 UAS-luciferase reporter, agonist luminescence; normalized to butyrate control. 1.8% of 370,000 active. activation, % at 6.8 µM. AID 687014;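 active means activation above a cutoff set at the mean of all screened compounds plus 3 SD, cut at about 10% in these data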
A number is an active result; i = inactive; nt = not tested or not shown. This is a sample that favours compounds with a hit; in the whole collection about 5.7% have one here.

SMILES	hcDAF-12 act	DAX1 inh-1	DAX1 inh-2	AHR act	ssDAF12 agonist	hgDAF12 agonist
COc1cc(OC)cc(C(=O)NC(=S)NCCc2ccccc2)c1	i	i	i	69.1	i	i
S=C(Nc1cccc(Cl)c1Cl)NC1CCN(Cc2ccccc2)CC1	i	i	i	nt	i	i
COc1ccc(/C=C2\SC(=O)N(CC(=O)N(C)C3CCS(=O)(=O)C3)C2=O)cc1 (configuration not stated)	i	i	i	i	1.0	i
CC(C)C(=O)Nc1cccc(NC(=S)NC(=O)c2cccs2)c1	i	4.1	i	48	i	i
Cc1ccc(N(C)S(=O)(=O)c2cccc(C(=O)Nc3nc4ccccc4[nH]3)c2)cc1	i	i	i	i	i	i
c1csc(-c2nnsc2-c2nc3ccccc3[nH]2)c1	i	i	i	i	1.4	i
COc1ccc(CCNC(=O)c2cc(-c3ccccn3)nc3c(Cl)cccc23)cc1OC	i	i	i	i	i	i
O=C(N1CCN(c2ccccn2)CC1)C(Cl)(Cl)Cl	i	i	i	i	i	i
CCN(CC)S(=O)(=O)c1cccc(NC(=O)c2cc(-c3cccs3)nn2-c2ccccc2)c1	i	i	i	i	i	i
O=C(Cn1nnc(-c2cccs2)n1)N1CCOCC1	i	i	i	i	i	i
CC1CCN(CCOCCOc2ccc(Br)cc2Cl)CC1	i	i	i	i	i	i
O=C1Nc2ccccc2-n2nnnc2C1N1CCc2ccccc2C1 (configuration not stated)	i	i	nt	nt	i	i
Fc1ccccc1CSc1nc2ccccc2[nH]1	i	i	i	i	i	11.5
O=C(Cn1cc(S(=O)(=O)Cc2ccccc2F)c2ccccc21)N1CCOCC1	i	i	i	i	i	11
Fc1ccccc1-c1nc(-c2ccc(-c3nn[nH]n3)cc2)no1	i	i	i	i	i	i
Cc1cc(/C=C(\C#N)C(=O)NCc2cccs2)c(C)n1-c1ccccc1F	i	i	i	i	1.1	i
CC1CN(C(=O)COC(=O)c2ccc(S(=O)(=O)N(C)C)cc2)CC(C)O1 (configuration not stated)	i	i	i	i	i	i
Nc1ccc(S(=O)(=O)NC2=NCCCCC2)cc1N	i	i	i	i	i	i
COC(=O)c1ccc(OC)c(OC2CCCC2)c1	i	i	6.3	i	i	i
Cc1ccc(NC2c3ccccc3C(=O)N2c2cccnc2)cc1 (configuration not stated)	i	i	5.5	i	i	i
C#CCOCCOCCOCCNc1nc(N2CCN(C(=O)C([C@@H](C)O)n3cc([C@@H](N)CCCCN)nn3)CC2)nc(N2CCN(C(=O)[C@H](CCCCN)n3cc([C@@H](N)[C@H](C)CC)nn3)CC2)n1 (some centres not stated)	i	i	i	i	i	i
O=C(NNC1=Nc2ccccc2SC1)c1cccc([N+](=O)[O-])c1	i	i	nt	48.5	i	i
C=CCOc1c(Br)cc(CNc2ccc(NC(=O)C(C)C)c(OC)c2)cc1OCC	i	i	i	67.4	i	i
Cc1nn(-c2ccccc2)cc1/C=N/NC(=O)c1cccs1	i	i	i	i	i	i
COc1ccc(Nc2nc(C)c(-c3ccccc3)s2)cc1	6.2	i	i	i	i	i
SMILES	hcDAF-12 act	DAX1 inh-1	DAX1 inh-2	AHR act	ssDAF12 agonist	hgDAF12 agonist
CCCC(=O)Nc1cc(-c2nc3ncccc3o2)ccc1Cl	i	i	i	75	i	i
c1ccc(OCc2nc3ccccc3[nH]2)cc1	i	i	i	i	i	11.0
COc1ccc(/C=N/n2cncn2)cc1Cn1cc([N+](=O)[O-])cn1	i	i	nt	i	i	i
N#Cc1c(C(F)(F)F)cc(-c2ccccc2)nc1SCCN1CCOCC1	i	i	i	55	i	i
S=C(Nc1ccccc1)Nc1cccc(Cl)c1Cl	i	i	6.1	i	i	i
CC1CCCCN1C(=O)CCC(=O)Nc1nnc(C2CCCCC2)s1 (configuration not stated)	i	i	i	i	i	i
Cc1nn2c(-c3ccncc3)ccnc2c1Cl	i	i	i	i	i	11.7
CCCNC(=O)c1cc2c(C(F)(F)F)nn(C)c2s1	i	i	i	i	i	i
Cc1c(Cl)cnc(NC(=O)COC(=O)c2cc3c(s2)CCC(C)C3)c1Cl (configuration not stated)	i	i	i	i	1.4	i
C(/C=C/c1ccccn1)=C\c1ccccc1	i	i	5.0	i	i	i
COC(=O)c1c(-c2ccc(C)cc2)csc1NC(=O)c1c(-c2ccccc2)noc1C	i	i	nt	i	i	i
c1ccc(-c2csc(-c3ccncc3)n2)cc1	i	i	i	i	i	i

Source: PubChem (The Scripps Research Institute Molecular Screening Center)
